# According to PubChem BioAssay:
# Several values for one entry are separate records, joined by “and”; a condition that tells them apart may be missing. Identical values can stand only once. Results filed as inconclusive are left out. Activity calls are given as the source filed them. Cut-off read from the data, not from the text of the source, unless noted: active = inhibition above about 80%; inactive = the rest.
# Assays:
# [1] = liver-stage malaria parasite load reduction – cell-based, known kinase inhibitor set, luminescence, hepatoma host viability (AID 624392; call rule not given here;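 note: infected cells incubated roughly two days before readout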); settings: Plasmodium liver stage in hepatoma cells, luciferase luminescence, concentration not given here; liver cell % of control: measured here: host liver cell viability; parasite % of control: stronger effect = lower value
# [2] = molecular target: ATP-dependent translocase ABCB1 (Homo sapiens) (UniProt P08183); test: P-glycoprotein substrate transport blockade – cell-based (AID 377; in the data active = fluorescence slope change above about 50%); settings: MDR1-expressing cells, fluorescent substrate accumulation slope; stronger effect = higher value; concentration not given here
# [3] = compounds altering viability of human ES cells (AID 493140; call rule not given here;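 note: cells exposed to compounds for four days before counting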); settings: human embryonic stem cell survival screen; stronger effect = higher value
# [4] = P. berghei load reduction in hepatocytes – cell-based, HepG2, luciferase luminescence, HepG2 viability, primary screen (AID 624349; in the data active = parasite load remaining mostly below about 12%, no sharp cut-off; inactive = mostly above about 10%;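 note: 100% = mean of DMSO negative control wells on the same plate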); settings: P. berghei liver stage in HepG2, luciferase luminescence, concentration not given here; parasite load remaining: stronger effect = lower value; viability: measured here: HepG2 viability without parasites
# [5] = molecular target: NAD(+) hydrolase SARM1 (Homo sapiens) (UniProt Q6SZW1); test: blocking NAD cleavage by SARM1 SAM-TIR – cell lysate, NAD-Glo luminescence (AID 1508614;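 active = compound whose remaining NAD level is above about 45 nM, limit read from the data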;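 note: higher remaining NAD means stronger inhibition of SARM1 NADase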); settings: SAM-TIR HEK293T lysate NADase, at 1 µM, stronger effect = higher value
# [6] = molecular target: Mitogen-activated protein kinase 7 (Homo sapiens) (UniProt Q13164); test: Gal4-ERK5 driven luciferase induction – cell-based, HTS, primary screen (AID 1508626;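 active = luciferase signal above three times the same-plate solvent-only control wells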;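 note: luciferase driven by Gal4-ERK5 fusion binding five Gal4 sites before minimal TATA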); settings: HeLa Gal4-ERK5 transactivation, 18 h, at 5 µM, stronger effect = higher value
# [7] = galactose survival enhancers in mitochondrial complex I cybrids – cell-based, galactose medium, ATP luminescence, primary screen (AID 1645843;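 active = z-score of at least 1.8 in each of two replicates, scored against plate mean and spread of sample wells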;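 note: positive z means more ATP and so rescue of galactose-driven cybrid death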); settings: complex I mutant cybrid cells, 72 h, stronger effect = higher value
# [8] = growth inhibition, single agents and combos, LFS_MB_1R, cell-based, cisplatin or BGB combos, synergistic combos for chromothripsis tumors (AID 1671452); settings: LFS_MB_1R medulloblastoma cells, stronger effect = higher value;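 note: cells exposed for 96 hours before readout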
# [9] = growth inhibition, single agents and combos, CRL2098, cell-based, BGB or cisplatin IC20 combos, synergistic combos for chromothripsis tumors (AID 1671454); settings: CRL2098 osteosarcoma cells, drug combinations, stronger effect = higher value;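 note: cells exposed for 96 h before readout; 0% = vehicle DMSO and 100% = killing by high DMSO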
# [10] = growth inhibition, single agents and combos, HD-MB03, cell-based, BGB or cisplatin IC20 combos, synergistic combos for chromothripsis tumors (AID 1671455; in the data active = inhibition above about 83%;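 note: 0% = vehicle DMSO and 100% = high DMSO as cytotoxic control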); settings: HD-MB03 medulloblastoma cells, stronger effect = higher value
# [11] = growth inhibition, single agents and combos, UWB1.289, cell-based, BGB or cisplatin combos, synergistic combos for chromothripsis tumors (AID 1671456); settings: UWB1.289 ovarian carcinoma cells, stronger effect = higher value;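 note: cells exposed to compound for four days; 0% = vehicle DMSO and 100% = killing by high DMSO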
# [12] = growth inhibition, single agents and combos, LFS_MB_2R, cell-based, cisplatin combos, synergistic combos for chromothripsis tumors (AID 1671457); settings: LFS_MB_2R medulloblastoma cells, stronger effect = higher value;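 note: cells exposed to compound for four days before readout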
# [13] = UWB1.289_BRCA1 ovarian cancer growth, cell-based, BGB or cisplatin combinations (AID 1671459); settings: UWB1.289 BRCA1 ovarian carcinoma, drug combinations, stronger effect = higher value
# [14] = drug combination toxicity in non-malignant astrocytes – cell-based, BGB or cisplatin IC20 combos, cytotoxicity control for chromothriptic childhood tumor combination screen (AID 1671460); settings: Human astrocytes, viability inhibition, drug combinations, at 0.5 µM, stronger effect = higher value;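 note: cells exposed to compounds for 96 hours before viability readout; 0% = vehicle and 100% = killing control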
# [15] = CRL1545 cell growth, single agent and combined, cisplatin and BGB IC20 combos (AID 1671464); settings: CRL1545 osteosarcoma cells, stronger effect = higher value;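 note: cells exposed to compound for 96 hours before readout; 0% = vehicle DMSO and 100% = high DMSO killing control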
# [16] = measured here: combination with BGB IC40, at 0.05 µM
# [17] = measured here: combination with cisplatin, at 0.5 µM
# [18] = measured here: combination with cisplatin, at 5 µM
# [19] = measured here: combination with BGB at IC20, at 0.5 µM
# [20] = measured here: combination with cisplatin at IC20, at 0.5 µM
# [21] = measured here: combo with BGB at IC20, at 0.5 µM
# [22] = measured here: combo with cisplatin at IC20, at 0.5 µM
# [23] = measured here: inhibition with BGB combination, at 0.05 µM
# [24] = measured here: inhibition with cisplatin combination, at 0.05 µM
# [25] = BGB combination, concentration series, at 5 µM
# [26] = cisplatin combination, concentration series, at 5 µM
# [27] = measured here: combo with BGB IC20
# [28] = measured here: combo with cisplatin IC20
# [29] = measured here: with BGB IC20 combination, at 0.5 µM
# [30] = measured here: with cisplatin IC20 combination, at 0.5 µM
# Sequence of NAD(+) hydrolase SARM1 (Homo sapiens) (Q6SZW1 whole entry, looked up, the tested form may be a part): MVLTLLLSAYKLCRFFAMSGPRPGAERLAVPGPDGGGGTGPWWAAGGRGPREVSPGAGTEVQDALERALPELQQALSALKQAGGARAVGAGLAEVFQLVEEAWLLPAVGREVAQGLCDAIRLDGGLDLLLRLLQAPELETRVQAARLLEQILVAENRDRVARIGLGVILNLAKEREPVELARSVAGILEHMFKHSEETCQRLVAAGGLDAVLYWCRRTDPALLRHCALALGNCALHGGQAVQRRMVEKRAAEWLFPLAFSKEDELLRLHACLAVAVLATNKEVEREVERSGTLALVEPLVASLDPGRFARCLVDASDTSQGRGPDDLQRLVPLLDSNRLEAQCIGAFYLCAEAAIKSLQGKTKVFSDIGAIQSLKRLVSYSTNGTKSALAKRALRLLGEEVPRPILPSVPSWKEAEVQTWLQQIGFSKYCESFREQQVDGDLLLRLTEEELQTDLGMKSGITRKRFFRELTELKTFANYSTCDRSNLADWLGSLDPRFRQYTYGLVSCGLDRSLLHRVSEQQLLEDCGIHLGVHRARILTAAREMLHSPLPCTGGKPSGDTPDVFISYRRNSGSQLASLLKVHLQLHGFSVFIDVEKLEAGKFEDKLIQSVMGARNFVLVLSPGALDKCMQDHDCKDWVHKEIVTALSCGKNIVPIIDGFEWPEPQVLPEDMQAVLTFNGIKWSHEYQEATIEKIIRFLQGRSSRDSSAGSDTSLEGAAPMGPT
# Sequence of Mitogen-activated protein kinase 7 (Homo sapiens) (Q13164 whole entry, looked up, the tested form may be a part): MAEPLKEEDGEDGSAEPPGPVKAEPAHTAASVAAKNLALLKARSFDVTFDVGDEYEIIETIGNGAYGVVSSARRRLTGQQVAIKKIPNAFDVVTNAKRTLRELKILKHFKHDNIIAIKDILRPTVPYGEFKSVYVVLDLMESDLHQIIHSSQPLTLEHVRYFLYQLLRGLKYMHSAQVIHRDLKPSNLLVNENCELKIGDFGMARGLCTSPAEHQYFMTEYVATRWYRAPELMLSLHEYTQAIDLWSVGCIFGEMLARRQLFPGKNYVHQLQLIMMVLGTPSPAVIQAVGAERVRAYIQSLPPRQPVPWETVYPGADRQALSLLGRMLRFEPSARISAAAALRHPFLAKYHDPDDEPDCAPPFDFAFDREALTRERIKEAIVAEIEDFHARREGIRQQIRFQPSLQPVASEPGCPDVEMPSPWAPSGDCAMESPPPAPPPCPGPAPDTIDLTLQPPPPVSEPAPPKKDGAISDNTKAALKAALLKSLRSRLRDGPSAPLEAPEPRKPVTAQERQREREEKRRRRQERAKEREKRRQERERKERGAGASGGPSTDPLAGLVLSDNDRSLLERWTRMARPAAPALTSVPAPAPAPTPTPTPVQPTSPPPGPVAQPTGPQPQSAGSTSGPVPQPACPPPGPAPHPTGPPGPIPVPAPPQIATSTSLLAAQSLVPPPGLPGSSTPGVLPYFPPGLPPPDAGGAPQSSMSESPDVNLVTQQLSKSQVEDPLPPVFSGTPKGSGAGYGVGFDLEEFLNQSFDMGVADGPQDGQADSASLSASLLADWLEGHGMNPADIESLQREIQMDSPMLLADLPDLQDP
# Sequence of ATP-dependent translocase ABCB1 (Homo sapiens) (P08183 whole entry, looked up): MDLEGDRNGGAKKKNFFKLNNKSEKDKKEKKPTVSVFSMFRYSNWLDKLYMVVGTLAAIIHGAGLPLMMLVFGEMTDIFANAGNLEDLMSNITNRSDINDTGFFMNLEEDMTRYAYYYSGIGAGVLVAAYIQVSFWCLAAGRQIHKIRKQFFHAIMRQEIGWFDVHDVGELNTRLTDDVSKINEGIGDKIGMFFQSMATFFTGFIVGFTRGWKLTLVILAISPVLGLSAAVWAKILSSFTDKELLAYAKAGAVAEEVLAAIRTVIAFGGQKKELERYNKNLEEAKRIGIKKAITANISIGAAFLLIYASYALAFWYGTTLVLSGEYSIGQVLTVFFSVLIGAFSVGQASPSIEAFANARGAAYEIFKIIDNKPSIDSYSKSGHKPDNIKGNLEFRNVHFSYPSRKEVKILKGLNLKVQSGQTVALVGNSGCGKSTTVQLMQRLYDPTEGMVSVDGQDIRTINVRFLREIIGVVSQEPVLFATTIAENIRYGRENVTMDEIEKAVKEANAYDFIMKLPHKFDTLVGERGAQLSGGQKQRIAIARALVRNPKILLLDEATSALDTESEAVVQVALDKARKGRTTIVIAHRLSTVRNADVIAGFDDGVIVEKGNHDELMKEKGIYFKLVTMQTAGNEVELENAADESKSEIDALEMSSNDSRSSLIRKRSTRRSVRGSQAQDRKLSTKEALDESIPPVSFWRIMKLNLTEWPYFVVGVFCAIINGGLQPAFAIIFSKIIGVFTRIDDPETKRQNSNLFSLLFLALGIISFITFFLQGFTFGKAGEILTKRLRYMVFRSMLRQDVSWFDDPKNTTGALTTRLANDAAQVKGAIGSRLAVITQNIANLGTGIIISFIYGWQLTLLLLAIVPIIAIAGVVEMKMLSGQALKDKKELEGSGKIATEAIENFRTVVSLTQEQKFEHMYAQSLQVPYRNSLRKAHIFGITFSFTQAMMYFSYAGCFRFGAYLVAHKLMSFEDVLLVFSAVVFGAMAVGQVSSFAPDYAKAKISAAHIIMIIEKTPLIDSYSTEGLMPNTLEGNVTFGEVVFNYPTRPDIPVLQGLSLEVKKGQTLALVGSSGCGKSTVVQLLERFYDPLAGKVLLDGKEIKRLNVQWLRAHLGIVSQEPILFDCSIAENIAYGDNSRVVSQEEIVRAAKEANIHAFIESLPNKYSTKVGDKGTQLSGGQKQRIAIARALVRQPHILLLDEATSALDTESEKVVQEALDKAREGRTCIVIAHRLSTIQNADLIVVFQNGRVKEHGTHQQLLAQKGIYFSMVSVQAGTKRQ
smiles,measurement,setting,value
Cc1ccc(C(=O)Nc2cccc(C(F)(F)F)c2)cc1-c1ccc2nc(NCCN3CCOCC3)ncc2c1,liver cell % of control,[1],51.5% and 76.3% and 85.2%
same,parasite % of control,[1],60.4% (inactive) and 252% (inactive) and 87.5% (inactive)
Cn1c(=O)n(-c2ccc(C(C)(C)C#N)cc2)c2c3cc(-c4cnc5ccccc5c4)ccc3ncc21,liver cell % of control,[1],79.1% and 72.9%
same,parasite % of control,[1],288% (inactive) and 494% (inactive) and 6.49% (inactive)
CO[C@H]1/C=C/O[C@@]2(C)Oc3c(C)c(O)c4c(O)c(c(/C=N/N5CCN(C)CC5)c(O)c4c3C2=O)NC(=O)/C(C)=C\C=C\[C@H](C)[C@H](O)[C@@H](C)[C@@H](O)[C@@H](C)[C@H](OC(C)=O)[C@@H]1C,fluorescence slope change,[2],69.2% (active)
same,survival,[3],9.5 (inactive)
same,parasite load remaining,[4],95.1% (inactive) and 71.6% (inactive) and 41.3% (inactive)
same,viability,[4],99.1% and 71.9% and 96.5%
same,remaining NAD,[5],10 nM (inactive)
same,luciferase signal,[6],44 AU (inactive)
same,z-score,[7],1.12 (inactive)
C[Se]CCC(N)C(=O)O (stereo not drawn),remaining NAD,[5],10 nM (inactive)
Clc1ccc2c(N3CCN(CCCN4CCN(c5ccnc6cc(Cl)ccc56)CC4)CC3)ccnc2c1,z-score,[7],-0.6 (inactive)
Cc1nc(N)ncc1-c1nc(N2CCOCC2)c2sc(C(C)(C)O)cc2n1,liver cell % of control,[1],78.4% and 78.6% and 93.7%
same,parasite % of control,[1],406% (inactive) and 544% (inactive) and 660% (inactive)
COc1nccc(-c2c(-c3ccc(F)cc3)ncn2C2CCNCC2)n1,liver cell % of control,[1],89.2% and 92.3% and 100%
same,parasite % of control,[1],45.1% (inactive) and 35% (inactive) and 41.5% (inactive)
c1cc(OCCN2CCCCC2)cc(-c2n[nH]c3ccc(-c4ncn[nH]4)cc23)c1,liver cell % of control,[1],77.7% and 82.4% and 94%
same,parasite % of control,[1],63.2% (inactive) and 149% (inactive) and 87% (inactive)
O=C(CCCCCCNC(=O)c1cnc(N(c2ccccc2)c2ccccc2)nc1)NO,inhibition,[8]; at 0.5 µM,-2.12% (inactive) and -15.9% (inactive)
same,inhibition,[8]; [16],-29.1% and -24.9%
same,inhibition,[8]; [17],6.1% and -31.8%
same,inhibition,[8]; [18],84.8% and 59.4%
same,inhibition,[9]; at 0.5 µM,-71.5% (inactive) and -77.4% (inactive)
same,inhibition,[9]; [19],-57.1% and -110%
same,inhibition,[9]; [20],-110% and -74.1%
same,inhibition,[10]; at 0.5 µM,1.23% (inactive) and -11.6% (inactive)
same,inhibition,[10]; [21],-8.85% and -13.2%
same,inhibition,[10]; [22],14.2% and -7.98%
same,inhibition,[11]; at 0.5 µM,1.59% (inactive) and 9.83% (inactive)
same,inhibition,[11]; [23],-25.2% and -41.7%
same,inhibition,[11]; [24],-17.6% and -12.7%
same,inhibition,[12]; at 0.5 µM,-17.5% (inactive) and -17% (inactive)
same,inhibition,[12]; [17],-3.75% and -9.43%
same,inhibition,[12]; [18],74.7% and 60.9%
same,inhibition,[13]; [25],47.7% and 28.3%
same,inhibition,[13]; at 0.5 µM,1.98% (inactive) and -9.53% (inactive)
same,inhibition,[13]; [26],66.1% and 58.6%
same,inhibition,[14],-18.3% (inactive) and 0.04% (inactive)
same,inhibition,[14]; [27],-21.3% and 12.4%
same,inhibition,[14]; [28],-18.3% and -8.91%
same,inhibition,[15]; at 0.5 µM,-14% (inactive) and -9.25% (inactive)
same,inhibition,[15]; [29],-11% and -28.2%
same,inhibition,[15]; [30],-17.4% and -1.39%
same,inhibition,"[15]; single agent, at 0.05 µM",-31.8% and -21.9%
same,inhibition,"[15]; single agent, at 5 µM",89.1% and 74.4%
CC1(C)O[C@@H]2C[C@H]3[C@@H]4CCC5=CC(=O)C=C[C@]5(C)[C@H]4[C@@H](O)C[C@]3(C)[C@]2(C(=O)CO)O1,remaining NAD,[5],10 nM (inactive)
same,luciferase signal,[6],172 AU (inactive)
Cc1ccc([N+](=O)[O-])cc1S(=O)(=O)N(C)/N=C/c1cnc2ccc(Br)cn12,parasite load remaining,[4],40.5% (inactive)
same,viability,[4],60.2%
same,inhibition,[8]; at 0.5 µM,82.3% (active)
same,inhibition,[8]; [16],-47.5%
same,inhibition,[8]; [17],77.8%
same,inhibition,[8]; [18],97.4%
same,inhibition,[9]; at 0.5 µM,89.7% (active)
same,inhibition,[9]; [19],91.5%
same,inhibition,[9]; [20],95.8%
same,inhibition,[10]; at 0.5 µM,84.2% (active)
same,inhibition,[10]; [21],85%
same,inhibition,[10]; [22],81.5%
same,inhibition,[11]; at 0.5 µM,63.4% (inactive)
same,inhibition,[11]; [23],-17.5%
same,inhibition,[11]; [24],-14.7%
same,inhibition,[12]; at 0.5 µM,63.9% (inactive)
same,inhibition,[12]; [17],63.1%
same,inhibition,[12]; [18],90.7%
same,inhibition,[13]; [25],89.2%
same,inhibition,[13]; at 0.5 µM,73.9% (inactive)
same,inhibition,[13]; [26],92.4%
same,inhibition,[14],83.2% (active)
same,inhibition,[14]; [27],77.8%
same,inhibition,[14]; [28],81.3%
same,inhibition,[15]; at 0.5 µM,96.9% (active)
same,inhibition,[15]; [29],98.1%
same,inhibition,[15]; [30],96.2%
same,inhibition,"[15]; single agent, at 0.05 µM",-27.4%
same,inhibition,"[15]; single agent, at 5 µM",99.9%
CC[C@H](/C=C/[C@@H](C)[C@H]1CC[C@H]2[C@@H]3CC=C4C[C@@H](O)CC[C@]4(C)[C@H]3CC[C@]12C)C(C)C,luciferase signal,[6],52 AU (inactive)
O=C(NCCCNc1nc(Nc2cccc(NC(=O)N3CCCC3)c2)ncc1I)c1cccs1,liver cell % of control,[1],74.4% and 44.5% and 88.3%
same,parasite % of control,[1],0.4% (inactive) and 0.22% (inactive) and 6.81% (inactive)
CN(C)Cc1c(C(=O)NCCOc2ccc(C(=O)NO)cc2)oc2ccccc12,inhibition,[8]; at 0.5 µM,45.6% (inactive)
same,inhibition,[8]; [16],-17%
same,inhibition,[8]; [17],62.1%
same,inhibition,[8]; [18],98.2%
same,inhibition,[9]; at 0.5 µM,25.5% (inactive)
same,inhibition,[9]; [19],32.6%
same,inhibition,[9]; [20],21.9%
same,inhibition,[10]; at 0.5 µM,99.3% (active)
same,inhibition,[10]; [21],99.1%
same,inhibition,[10]; [22],99.5%
same,inhibition,[11]; at 0.5 µM,49.7% (inactive)
same,inhibition,[11]; [23],11.1%
same,inhibition,[11]; [24],27.1%
same,inhibition,[12]; at 0.5 µM,51.5% (inactive)
same,inhibition,[12]; [17],71.4%
same,inhibition,[12]; [18],106%
same,inhibition,[13]; [25],111%
same,inhibition,[13]; at 0.5 µM,59.3% (inactive)
same,inhibition,[13]; [26],125%
same,inhibition,[14],49.9% (inactive)
same,inhibition,[14]; [27],45%
same,inhibition,[14]; [28],44%
same,inhibition,[15]; at 0.5 µM,80.7% (active)
same,inhibition,[15]; [29],78.9%
same,inhibition,[15]; [30],81.1%
same,inhibition,"[15]; single agent, at 0.05 µM",38.5%
same,inhibition,"[15]; single agent, at 5 µM",96.4%
C=C(c1ccc(C(=O)O)cc1)c1cc2c(cc1C)C(C)(C)CCC2(C)C,parasite load remaining,[4],34.5% (inactive)
same,viability,[4],146%
same,z-score,[7],0.715 (inactive)
CC[C@H](CO)Nc1nc(NCc2ccccc2)c2ncn(C(C)C)c2n1,survival,[3],75.1 (inactive)
same,parasite load remaining,[4],29.6% (inactive)
same,viability,[4],68.3%
